Drawing on PubChem BioAssay (NCI), this text covers growth inhibition for 40 molecules.

Structures are written as SMILES. About 79,000 compounds went through this panel and 15% of them were active in at least one assay; those are over-represented in the sample as a whole. Active and inactive are the calls of the source. Cut-off read from the data, not from the text of the source: active = growth inhibition above about 70%; inactive = the rest.

A short description of the first test: NCI Yeast Anticancer Drug Screen. Data for the rad50 strain (AID 155).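 Note: 0% = growth of vehicle-only cultures of the same strain.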 The conditions noted are these: S. cerevisiae rad50 strain growth inhibition; at 50.0 µM; active compounds read high. Put shortly:
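Relative growth inhibition (compound vs vehicle) was measured in yeast with a defined repair-gene alteration.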
For `O=C1CC=C2C3CC4N(CCC45c4ccccc4N1C25)C/C3=C\CBr` (stereo not drawn), the growth inhibition is -8.45% (inactive). Turning to `O=C(NNC(=O)c1cccc2ccccc12)c1ccccc1F`, the growth inhibition was -16.6% (inactive). `CCCCCCOC(=O)C[n+]1ccc(C(N)=O)cc1`: the growth inhibition was 2.45% (inactive). The same measure, in the same setting: in the case of `CCCCCCCCCCCCCCCCOc1ccc(-c2cc(=O)n(C)n2C)cc1OC` it was -14.1% (inactive); in that of `O=C(O)C1NCCC1Oc1ccccc1` (stereo not drawn), -3.9% (inactive). Take `CCN(CC)c1ccc(C=O)cc1`: the growth inhibition was 6.8% (inactive). For `CCc1ccc(NC(C)=O)cc1C`, the growth inhibition is -9.5% (inactive). Consider `O=c1[nH]nc(-c2ccccc2)c2c1[nH]c1ccccc12`, for which the growth inhibition is -13.8% (inactive). In the case of `CCOC(=O)Nc1c(O)cccc1N1CCOCC1`, the growth inhibition is -14.1% (inactive). Still for that read-out and setting: the result for `O=C(/C=C/c1ccc(Cl)cc1)c1cccs1` reads -2.85% (inactive).

As to `O=P1(O)c2ccccc2CCc2ccccc21`, the growth inhibition is 10.1% (inactive). Regarding `N=C1N=C(N)C(CCCOc2cc(Cl)ccc2Cl)(CCCOc2cc(Cl)ccc2Cl)C(N)=N1`, the growth inhibition is 99% (active). For the molecule `Cc1ccc(S(=O)(=O)CC(O)(C(C)C)C(C)C)cc1`, the growth inhibition is -19% (inactive). For the molecule `O=C(NNc1nc(N2CCOCC2)nc(N2CCOCC2)n1)c1ccccc1`, the growth inhibition is 16.6% (inactive). Consider `NC(=O)NC(N)=O`, for which the growth inhibition was 13.3% (inactive). Regarding `Cc1ccc(-c2cc(=O)c3cc(C)c(C)c(C(=O)O)c3o2)cc1`, the growth inhibition was 3.15% (inactive). Turning to `[N-]=[N+]=NC(=O)c1cccc2c1Cc1ccccc1-2`, the growth inhibition was 8.85% (inactive). In the case of `CCc1ccccc1O`, the growth inhibition was 6.1% (inactive). `N#CC(C#N)=C1C=CC=CC=C1`: the growth inhibition is 14.2% (inactive). In the case of `O=C1C(O)=C(Cl)C(=O)C(OC2=C(Cl)C(=O)C(OC3=C(Cl)C(=O)C(OC4=C(Cl)C(=O)C(Cl)=C(Cl)C4=O)=C(Cl)C3=O)=C(Cl)C2=O)=C1Cl`, the growth inhibition is 9.55% (inactive). Consider `CC(C)(C)OC(=O)N1CCCC1C(=O)NCCNc1ccc(NCCNC(=O)C2CCCN2C(=O)OC(C)(C)C)c2c1C(=O)c1ccccc1C2=O` (stereo not drawn), for which the growth inhibition is 13.8% (inactive). Regarding `CCCCCCCCCCCCCCCCOc1ccc(C(=O)O)cc1`, the growth inhibition was 1.4% (inactive). On to `COc1ccc(Cl)cc1NC(=O)c1ccc(C(=O)Nc2cc(Cl)ccc2OC)cc1`, for which the growth inhibition is -5.85% (inactive).

Another test can be described thus: NCI Yeast Anticancer Drug Screen. Data for the mec2-1 strain (AID 157). The conditions noted are these: S. cerevisiae mec2-1 strain, at 50.0 µM, active compounds read high. Put shortly:
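Readout is yeast growth inhibition, normalised to vehicle-treated controls, in the mec2-1 strain exposed to compound.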
In the case of `CN(C)c1ncnc2c1cnn2-c1ccc(Cl)cc1`, the growth inhibition was -6.2% (inactive).

As to `CCCCC(CC)(CC(=O)O)CC(=O)O`, the growth inhibition was 9.85% (inactive).

As to `CN1C(=O)c2ccccc2N(C)C(=O)c2ccccc21`, the growth inhibition was -15.1% (inactive). Consider `Cc1ccccc1NC=O`, for which the growth inhibition is -19.2% (inactive). For the molecule `Cc1ccc(C(=O)Nc2ccc([N+](=O)[O-])cc2)cc1`, the growth inhibition is -6.75% (inactive).

In the case of `O=P(O)(CP(=O)(c1ccccc1)c1ccccc1)c1ccccc1`, the growth inhibition was 7.25% (inactive).

On to `CC(C)(O)CCC(O)C(C)(O)C1CCC2(O)C3=CC(=O)C4(O)CC(O)C(O)CC4(C)C3CCC12C` (stereo not drawn) (tested in a mixture with another compound), for which the growth inhibition was -17.9% (inactive).

`O=C(O)/C=C\C(=O)Nc1ccc(S(=O)(=O)Nc2nccs2)cc1`: the growth inhibition was -3.45% (inactive). `O=C(O)/C=C/C(=O)Nc1cc2c(cc1Br)-c1ccccc1C2O` (stereo not drawn): the growth inhibition is 12.5% (inactive). For the molecule `CC(C)CC(NC(=O)CN)C(=O)O` (stereo not drawn), the growth inhibition was 2.4% (inactive). `NNC(=O)/C(=C/c1cccc([N+](=O)[O-])c1)NC(=O)c1ccccc1`: the growth inhibition was -25.4% (inactive).

For `Cc1cccc[n+]1CC(=O)c1ccccc1[N+](=O)[O-]`, the growth inhibition was 6.85% (inactive). In the case of `O=c1[nH]c(Nc2ccccc2)nc2c1ncn2CC(O)CSCCO` (stereo not drawn), the growth inhibition was 13.2% (inactive). Still for that read-out and setting: in the case of `CC(=O)NC(Cc1ccc(O)cc1)C(=O)O` (stereo not drawn) it was 5.25% (inactive). Same read-out and setting: in the case of `O=[N+]([O-])c1ccc(NN=C2CCCCCC2)c([N+](=O)[O-])c1` it was 8.35% (inactive); in that of `CCC(C)C(NCc1ccccc1)C(=O)O` (stereo not drawn), 7.5% (inactive); in that of `COc1ccc(/C=N/NC(=O)c2ccccc2OC)cc1`, 19.6% (inactive).

Take `O=C1CC=C2C3CC4N(CCC45c4ccccc4N1C25)C/C3=C\CBr` (stereo not drawn): the growth inhibition is -21.8% (inactive).

For `O=C(NNC(=O)c1cccc2ccccc12)c1ccccc1F`, the growth inhibition is -12.6% (inactive). The same measure, in the same setting: in the case of `CCCCCCOC(=O)C[n+]1ccc(C(N)=O)cc1` it was 17.1% (inactive). `CCCCCCCCCCCCCCCCOc1ccc(-c2cc(=O)n(C)n2C)cc1OC`: the growth inhibition is -27.2% (inactive). On the same count and under the same terms, the result for `O=C(O)C1NCCC1Oc1ccccc1` (stereo not drawn) reads -3.7% (inactive).

Take `CCN(CC)c1ccc(C=O)cc1`: the growth inhibition is -11.1% (inactive). For the molecule `CCc1ccc(NC(C)=O)cc1C`, the growth inhibition was 11.7% (inactive). Consider `O=c1[nH]nc(-c2ccccc2)c2c1[nH]c1ccccc12`, for which the growth inhibition was -15.7% (inactive). As for `CCOC(=O)Nc1c(O)cccc1N1CCOCC1`, the growth inhibition is 6.65% (inactive). For the molecule `O=C(/C=C/c1ccc(Cl)cc1)c1cccs1`, the growth inhibition was -14.3% (inactive).

Take `O=P1(O)c2ccccc2CCc2ccccc21`: the growth inhibition is -14.6% (inactive). `N=C1N=C(N)C(CCCOc2cc(Cl)ccc2Cl)(CCCOc2cc(Cl)ccc2Cl)C(N)=N1`: the growth inhibition was 95.5% (active).

In the case of `Cc1ccc(S(=O)(=O)CC(O)(C(C)C)C(C)C)cc1`, the growth inhibition was -8.6% (inactive). Consider `O=C(NNc1nc(N2CCOCC2)nc(N2CCOCC2)n1)c1ccccc1`, for which the growth inhibition was 5.15% (inactive).

For `NC(=O)NC(N)=O`, the growth inhibition is -10.4% (inactive).

`Cc1ccc(-c2cc(=O)c3cc(C)c(C)c(C(=O)O)c3o2)cc1`: the growth inhibition is 0.25% (inactive). As to `[N-]=[N+]=NC(=O)c1cccc2c1Cc1ccccc1-2`, the growth inhibition is 0.75% (inactive). Still for that read-out and setting: in the case of `CCc1ccccc1O` it was -7.6% (inactive).

For the molecule `N#CC(C#N)=C1C=CC=CC=C1`, the growth inhibition was 5% (inactive). In the case of `O=C1C(O)=C(Cl)C(=O)C(OC2=C(Cl)C(=O)C(OC3=C(Cl)C(=O)C(OC4=C(Cl)C(=O)C(Cl)=C(Cl)C4=O)=C(Cl)C3=O)=C(Cl)C2=O)=C1Cl`, the growth inhibition is 3.5% (inactive). As for `CC(C)(C)OC(=O)N1CCCC1C(=O)NCCNc1ccc(NCCNC(=O)C2CCCN2C(=O)OC(C)(C)C)c2c1C(=O)c1ccccc1C2=O` (stereo not drawn), the growth inhibition is 13.4% (inactive).

Consider `CCCCCCCCCCCCCCCCOc1ccc(C(=O)O)cc1`, for which the growth inhibition was 0.75% (inactive). As for `COc1ccc(Cl)cc1NC(=O)c1ccc(C(=O)Nc2cc(Cl)ccc2OC)cc1`, the growth inhibition was 7.3% (inactive).
